Assay [1] in a line: ATG_GRE_CIS: Attagene CIS-FACTORIAL HepG2 Assay for human Glucocorticoid Response Elements (GRE) (AID 2282947). The settings on record: HepG2 GRE cis-reporter, Attagene multiplex mRNA; actives raise or lower the signal. Summed up: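 Reporter transcripts read by RT-PCR with capillary electrophoresis fluorescence after a 24 h chemical exposure of HepG2 cells transiently transfected with multiple cis-element reporter units. Gain or loss fitted against DMSO.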

Assay [2] is described as follows: ATG_ISRE_CIS: Attagene CIS-FACTORIAL HepG2 Assay for human Interferon Regulatory Factor 1 (IRF1) binding to an Interferon-Stimulated Response Element (ISRE) (AID 2282948). The conditions noted are these: HepG2 ISRE cis-reporter (Attagene), mRNA transcription readout; actives raise or lower the signal. Summed up: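 Read-out: fluorescent RT-PCR products resolved by capillary electrophoresis, reporting endogenous transcription factor activity via ISRE-driven reporter mRNA in transfected HepG2 cells dosed for 24 h; gain or loss fitted relative to DMSO.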

Assay [3] in a line: ATG_M_32_CIS: Attagene CIS-FACTORIAL HepG2 Assay for M32 Transcription Factor (Internal Marker) (AID 2282949).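 Note: background control marker of the multiplexed CIS panel rather than a real target.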 The conditions noted are these: HepG2 Attagene cis-factorial M32 reporter, mRNA; actives raise or lower the signal. Summed up: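 HepG2 transfectants (cis-regulated reporter transcription units) dosed 24 h. Reporter mRNA by RT-PCR plus CE, analysed as gain or loss relative to DMSO.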

Assay [4] can be described thus: ATG_M_06_CIS: Attagene CIS-FACTORIAL HepG2 Assay for M06 Transcription Factor (Internal Marker) (AID 2282950). The settings on record: HepG2 Attagene CIS-FACTORIAL M06 internal marker reporter; actives raise or lower the signal. The essentials:
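Fluorescence-labelled RT-PCR products from cis-promoter reporter units, cut with HpaI and resolved by capillary electrophoresis, give the signal. Cells are human HepG2, dosed for 24 h. Serves as background control, fitted relative to DMSO.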

Assay [5] has as its target Hypoxia-inducible factor 1-alpha (Homo sapiens) (UniProt Q16665). The experiment in a line: ATG_HIF1a_CIS: Attagene CIS-FACTORIAL HepG2 Assay for human Hypoxia Inducible Factor 1 (HIF1A) (AID 2282951). The settings on record: HepG2 Attagene cis-factorial HIF1a reporter transcription; actives raise or lower the signal. Summed up:
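HepG2, transient cis-reporter library, 24 h dosing. RNA → RT (oligo dT) → PCR → 6-FAM primer extension → HpaI → CE. Bidirectional curve fit vs DMSO.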

Assay [6] has as its target Hepatocyte nuclear factor 6 (Homo sapiens) (UniProt Q9UBC0). The experiment in a line: ATG_HNF6_CIS: Attagene CIS-FACTORIAL HepG2 Assay for human Hepatocyte Nuclear Factor 6 (HNF6) (AID 2282952). The conditions noted are these: HepG2 Attagene cis-factorial HNF6 reporter transcription; actives raise or lower the signal. The essentials: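 Endogenous transcription factor activity in human HepG2 liver cells was captured through cis-regulated reporter constructs. After 24 h treatment, reporter mRNA was measured by RT-PCR with capillary electrophoresis, and activity was fitted in both directions relative to DMSO.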

Assay [7] concerns the target Heat shock factor protein 1 (Homo sapiens) (UniProt Q00613). The experiment in a line: ATG_HSE_CIS: Attagene CIS-FACTORIAL HepG2 Assay for human Heat Shock Transcription Factor 1 (HSE) (AID 2282953). The conditions noted are these: HepG2 HSE cis-reporter, Attagene RNA transcription; actives raise or lower the signal. The essentials:
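After a 24 h incubation with test chemical, transfected HepG2 cells were harvested for RNA; reporter transcripts were measured by RT-PCR and capillary electrophoresis. Values reflect gain or loss of signal relative to DMSO.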

A short description of assay [8]: ATG_MRE_CIS: Attagene CIS-FACTORIAL HepG2 Assay for human Metal Responsive Element (MRE) (AID 2282954). The conditions noted are these: HepG2 MRE cis-reporter transcription, Attagene multiplex; actives raise or lower the signal. The essentials: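 Endogenous MRE-dependent transcription read as reporter mRNA in transiently transfected human HepG2 cells at 24 h. RNA reverse-transcribed, PCR-amplified, labelled and resolved by capillary electrophoresis; gain or loss relative to DMSO.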

A short description of assay [9]: ATG_PBREM_CIS: Attagene CIS-FACTORIAL HepG2 Assay for human Phenobarbital-responsive Enhancer Module (PBREM) (AID 2282955). The conditions noted are these: HepG2 PBREM cis-reporter, Attagene multiplexed transcription; actives raise or lower the signal. The essentials: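 HepG2, transient MRTU transfection, 24 h dosing; RNA → oligo(dT) RT → PCR → 6-FAM extension → HpaI → CE. Bidirectional fit vs DMSO.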

The target in assay [10] is Paired box protein Pax-6 (Homo sapiens) (UniProt P26367). The assay can be described thus: ATG_Pax6_CIS: Attagene CIS-FACTORIAL HepG2 Assay for human Paired Box 6 (PAX6) (AID 2282956). The settings on record: HepG2 CIS-FACTORIAL PAX6 reporter transcription, RNA readout; actives raise or lower the signal. Summed up: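 Readout: reporter transcript fluorescence after RT-PCR and capillary electrophoresis. Cells: HepG2, transiently transfected with cis-regulated MRTUs. Exposure 24 h. Gain or loss of signal fitted bidirectionally relative to DMSO.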
Sequence of Paired box protein Pax-6 (Homo sapiens) (P26367 whole entry, looked up): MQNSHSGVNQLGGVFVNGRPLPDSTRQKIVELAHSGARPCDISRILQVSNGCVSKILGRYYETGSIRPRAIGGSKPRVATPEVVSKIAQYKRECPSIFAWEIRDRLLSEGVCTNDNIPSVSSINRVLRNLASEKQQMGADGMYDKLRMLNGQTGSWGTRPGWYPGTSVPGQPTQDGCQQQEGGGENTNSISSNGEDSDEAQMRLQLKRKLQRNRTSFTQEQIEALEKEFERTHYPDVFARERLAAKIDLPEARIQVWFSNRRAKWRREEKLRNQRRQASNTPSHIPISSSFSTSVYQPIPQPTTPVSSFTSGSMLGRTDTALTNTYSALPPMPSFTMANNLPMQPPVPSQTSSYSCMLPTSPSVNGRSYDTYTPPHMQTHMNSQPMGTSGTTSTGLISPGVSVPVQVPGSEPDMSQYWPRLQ

Assay [11] in a line: ATG_PXRE_CIS: Attagene CIS-FACTORIAL HepG2 Assay for human Pregnane X Receptor Element (PXRE) (AID 2282957). The settings on record: HepG2 Attagene CIS-FACTORIAL PXRE reporter, mRNA; actives raise or lower the signal. The essentials: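 Endogenous transcription factor activity in HepG2 was gauged through induction of reporter mRNA driven by a cis-regulating promoter element, sampled 24 h post-treatment. Activity was fitted in both directions against DMSO negative control.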

A short description of assay [12]: ATG_PPRE_CIS: Attagene CIS-FACTORIAL HepG2 Assay for human Peroxisome Proliferator-activated Response Element (PPRE) (AID 2282958). The conditions noted are these: HepG2 PPRE cis-element reporter, Attagene transcription factor profiling; actives raise or lower the signal. The essentials: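 Transcript-level reporter induction in transfected HepG2 cells after 24 h chemical exposure, quantified by fluorescence from RT-PCR products separated by capillary electrophoresis.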

Assay [13] is described as follows: ATG_RORE_CIS: Attagene CIS-FACTORIAL HepG2 Assay for human RAR-related Orphan Receptor Element (RORE) (AID 2282959). The settings on record: HepG2 Attagene cis-factorial RORE reporter, mRNA; actives raise or lower the signal. Summed up: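 Multiplexed reporter assay measuring mRNA induction from a cis promoter element in transiently transfected HepG2 cells after 24 h treatment. Detection via RT-PCR and capillary electrophoresis fluorescence; DMSO serves as baseline.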

Assay [14] deals with Transcription factor Sp1 (Homo sapiens) (UniProt P08047). The assay can be described thus: ATG_Sp1_CIS: Attagene CIS-FACTORIAL HepG2 Assay for human Specificity Protein 1 (Sp1) (AID 2282961). The conditions noted are these: HepG2 Sp1 cis-reporter transcription, actives raise or lower the signal. The essentials:
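Measures mRNA induction of an Sp1-linked reporter in HepG2 cells 24 h post-dosing. Multiplexed reporters read by RT-PCR and capillary electrophoresis; DMSO serves as negative control and baseline.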

Assay [15] can be described thus: ATG_SREBP_CIS: Attagene CIS-FACTORIAL HepG2 Assay for human Sterol Regulatory Element Binding (SREBP) (AID 2282962). The conditions noted are these: HepG2 Attagene cis-factorial SREBP reporter, mRNA; actives raise or lower the signal. Summed up: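 Readout: fluorescent reporter-transcript peaks resolved by capillary electrophoresis after RT-PCR. Cells were human HepG2 carrying transfected cis-promoter reporter constructs, dosed for 24 h. Gain or loss of signal was fitted against DMSO controls.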

The target in assay [16] is Signal transducer and activator of transcription 3 (Homo sapiens) (UniProt P40763). The assay can be described thus: ATG_STAT3_CIS: Attagene CIS-FACTORIAL HepG2 Assay for human Signal Transducer and Activator of Transcription 3 (STAT3) (AID 2282963). The conditions noted are these: HepG2, Attagene cis-factorial STAT3 reporter transcription; actives raise or lower the signal. Summed up: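 Readout is reporter transcript quantified by RT-PCR and capillary electrophoresis, with 6-FAM primer extension and HpaI digestion. Total RNA is taken 24 h after dosing transiently transfected HepG2 carrying cis-regulated reporter units. Bidirectional fit against DMSO.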
Sequence of Signal transducer and activator of transcription 3 (Homo sapiens) (P40763 whole entry, looked up): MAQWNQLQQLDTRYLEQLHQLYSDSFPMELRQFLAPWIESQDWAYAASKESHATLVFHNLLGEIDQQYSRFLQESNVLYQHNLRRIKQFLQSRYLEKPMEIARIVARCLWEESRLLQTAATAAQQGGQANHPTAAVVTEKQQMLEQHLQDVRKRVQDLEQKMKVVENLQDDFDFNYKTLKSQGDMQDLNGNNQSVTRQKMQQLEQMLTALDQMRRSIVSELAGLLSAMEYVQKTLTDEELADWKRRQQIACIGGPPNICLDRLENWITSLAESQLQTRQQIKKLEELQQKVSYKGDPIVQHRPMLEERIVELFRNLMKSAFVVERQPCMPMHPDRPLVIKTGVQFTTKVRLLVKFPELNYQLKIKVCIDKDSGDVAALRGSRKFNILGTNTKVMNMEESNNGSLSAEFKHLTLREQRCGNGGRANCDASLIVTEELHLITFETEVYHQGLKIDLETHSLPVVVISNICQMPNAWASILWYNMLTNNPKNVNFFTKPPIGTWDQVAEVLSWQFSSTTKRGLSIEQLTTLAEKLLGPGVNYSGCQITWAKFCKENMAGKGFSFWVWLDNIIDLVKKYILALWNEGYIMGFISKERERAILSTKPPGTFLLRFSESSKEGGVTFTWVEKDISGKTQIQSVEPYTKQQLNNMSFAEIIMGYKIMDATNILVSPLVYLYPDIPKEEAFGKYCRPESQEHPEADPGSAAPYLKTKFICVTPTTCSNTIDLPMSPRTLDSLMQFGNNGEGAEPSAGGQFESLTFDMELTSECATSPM

Assay [17] in a line: ATG_TCF_b_cat_CIS: Attagene CIS-FACTORIAL HepG2 Assay for human T-Cell-Factor with beta-catenin (TCF/b-cat) (AID 2282965). The conditions noted are these: HepG2 TCF/beta-catenin cis-reporter transcription, actives raise or lower the signal. Summed up:
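Endogenous transcription factor activity is captured through cis-promoter reporter constructs transiently introduced into human HepG2 liver cells. Induced reporter mRNA is measured after 24 h and fitted bidirectionally relative to DMSO.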

Assay [18] can be described thus: ATG_Sox_CIS: Attagene CIS-FACTORIAL HepG2 Assay for human SRY-box transcription factor (SOX) (AID 2282960). The settings on record: HepG2 Attagene cis-factorial SOX reporter, mRNA; actives raise or lower the signal. Summed up: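 Cells were transfected with reporter constructs under cis-regulatory promoters, then exposed to chemicals for 24 h. Reporter transcripts were quantified by fluorescence after RT-PCR and capillary electrophoresis; activity was fitted in both directions against DMSO.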

Assay [19] in a line: ATG_TA_CIS: Attagene CIS-FACTORIAL HepG2 Assay for human TA Basal Promoter (AID 2282964). The conditions noted are these: HepG2 Attagene CIS-factorial TA basal promoter reporter; actives raise or lower the signal. The essentials:
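Multiplexed mRNA reporter assay, HepG2, 24 h. Reporter cDNA amplified, 6-FAM primer-extended, HpaI-cut, CE-sized; DMSO = negative control and baseline.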

SMILES strings stand for the structures. Active and inactive are the calls of the source. Rule for the calls: active = hit-call score of the fitted dose curve at least 0.9, where 1 is the maximum; inactive = score below 0.9.

Sequence of Hypoxia-inducible factor 1-alpha (Homo sapiens) (Q16665 whole entry, looked up): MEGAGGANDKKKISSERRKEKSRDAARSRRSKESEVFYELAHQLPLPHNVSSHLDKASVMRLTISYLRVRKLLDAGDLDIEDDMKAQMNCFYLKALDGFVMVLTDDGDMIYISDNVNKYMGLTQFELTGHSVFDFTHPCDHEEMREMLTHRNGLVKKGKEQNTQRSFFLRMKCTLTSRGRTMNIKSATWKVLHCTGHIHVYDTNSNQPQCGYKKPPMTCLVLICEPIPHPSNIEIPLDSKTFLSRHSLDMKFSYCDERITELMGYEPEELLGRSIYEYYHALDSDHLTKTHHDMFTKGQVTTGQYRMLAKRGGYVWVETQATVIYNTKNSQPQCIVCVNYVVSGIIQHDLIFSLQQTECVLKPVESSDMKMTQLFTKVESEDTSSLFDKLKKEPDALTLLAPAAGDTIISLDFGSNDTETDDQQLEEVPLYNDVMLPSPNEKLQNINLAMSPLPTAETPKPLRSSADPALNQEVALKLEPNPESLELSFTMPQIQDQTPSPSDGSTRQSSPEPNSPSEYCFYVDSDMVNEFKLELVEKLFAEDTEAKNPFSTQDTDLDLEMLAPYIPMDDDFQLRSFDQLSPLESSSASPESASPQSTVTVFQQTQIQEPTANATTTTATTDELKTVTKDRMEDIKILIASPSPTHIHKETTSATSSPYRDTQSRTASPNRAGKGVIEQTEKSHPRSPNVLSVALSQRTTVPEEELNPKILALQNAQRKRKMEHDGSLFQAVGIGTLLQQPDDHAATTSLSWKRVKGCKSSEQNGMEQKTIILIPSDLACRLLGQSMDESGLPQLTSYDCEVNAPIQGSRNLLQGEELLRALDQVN
Sequence of Heat shock factor protein 1 (Homo sapiens) (Q00613 whole entry, looked up): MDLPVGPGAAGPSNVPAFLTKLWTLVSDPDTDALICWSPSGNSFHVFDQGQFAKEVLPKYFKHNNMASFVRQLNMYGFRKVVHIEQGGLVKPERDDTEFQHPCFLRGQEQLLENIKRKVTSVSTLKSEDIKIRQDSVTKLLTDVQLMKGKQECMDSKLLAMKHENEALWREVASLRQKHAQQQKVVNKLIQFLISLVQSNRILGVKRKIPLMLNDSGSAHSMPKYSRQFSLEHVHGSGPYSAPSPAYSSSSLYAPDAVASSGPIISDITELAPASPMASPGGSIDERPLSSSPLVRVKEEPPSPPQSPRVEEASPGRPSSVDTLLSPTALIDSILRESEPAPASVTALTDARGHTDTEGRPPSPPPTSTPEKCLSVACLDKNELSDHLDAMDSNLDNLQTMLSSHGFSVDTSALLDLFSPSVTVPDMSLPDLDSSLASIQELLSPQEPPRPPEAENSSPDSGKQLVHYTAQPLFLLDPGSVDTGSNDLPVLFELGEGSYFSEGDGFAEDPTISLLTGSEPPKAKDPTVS
Sequence of Transcription factor Sp1 (Homo sapiens) (P08047 whole entry, looked up): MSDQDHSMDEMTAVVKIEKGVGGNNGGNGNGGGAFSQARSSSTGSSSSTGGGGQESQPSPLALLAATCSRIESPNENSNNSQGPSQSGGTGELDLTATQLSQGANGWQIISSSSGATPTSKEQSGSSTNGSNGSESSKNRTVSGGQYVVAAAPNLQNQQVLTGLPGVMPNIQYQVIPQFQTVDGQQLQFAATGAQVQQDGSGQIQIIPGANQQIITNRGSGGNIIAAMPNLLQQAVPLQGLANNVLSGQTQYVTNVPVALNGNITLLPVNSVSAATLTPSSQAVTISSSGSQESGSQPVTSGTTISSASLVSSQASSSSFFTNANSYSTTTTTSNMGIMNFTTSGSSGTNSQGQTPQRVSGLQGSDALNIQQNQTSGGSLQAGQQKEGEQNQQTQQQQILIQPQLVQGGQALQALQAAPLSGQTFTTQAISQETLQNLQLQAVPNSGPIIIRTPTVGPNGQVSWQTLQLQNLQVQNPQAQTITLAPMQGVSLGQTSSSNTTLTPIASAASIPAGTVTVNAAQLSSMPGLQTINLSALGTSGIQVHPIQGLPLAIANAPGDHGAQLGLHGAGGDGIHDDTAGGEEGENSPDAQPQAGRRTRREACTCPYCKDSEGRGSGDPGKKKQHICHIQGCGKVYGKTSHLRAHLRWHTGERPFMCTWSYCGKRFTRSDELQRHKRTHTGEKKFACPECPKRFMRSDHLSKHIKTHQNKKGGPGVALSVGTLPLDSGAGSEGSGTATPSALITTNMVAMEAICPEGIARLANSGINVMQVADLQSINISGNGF
Sequence of Hepatocyte nuclear factor 6 (Homo sapiens) (Q9UBC0 whole entry, looked up): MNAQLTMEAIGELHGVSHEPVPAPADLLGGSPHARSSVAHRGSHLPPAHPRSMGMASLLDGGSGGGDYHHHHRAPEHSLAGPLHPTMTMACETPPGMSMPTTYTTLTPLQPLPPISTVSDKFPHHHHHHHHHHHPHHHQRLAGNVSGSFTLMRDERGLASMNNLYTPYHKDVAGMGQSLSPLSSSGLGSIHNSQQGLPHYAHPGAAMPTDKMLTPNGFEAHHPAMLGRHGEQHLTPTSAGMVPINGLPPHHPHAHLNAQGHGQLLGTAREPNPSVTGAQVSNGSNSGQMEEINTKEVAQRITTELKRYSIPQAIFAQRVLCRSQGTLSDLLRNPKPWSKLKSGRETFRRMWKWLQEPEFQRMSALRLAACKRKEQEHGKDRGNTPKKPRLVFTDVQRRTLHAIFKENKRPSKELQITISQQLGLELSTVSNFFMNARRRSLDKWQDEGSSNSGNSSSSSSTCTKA

Take `Nc1ccc2c(O)cc(S(=O)(=O)O)cc2c1`: the compound was classed as inactive in [1], in assay [2], in assay [3], in assay [4], in assay [5] and in [6]. Besides, the outcome in assay [7], in assay [8], in assay [9], in assay [10], in assay [11] and in assay [12] was inactive. In addition, the compound was called inactive in [13], in assay [14], in assay [15], in [16] and in assay [17].
As for `COC(=O)c1ccc(C)cc1C1=NC(C)(C(C)C)C(=O)N1` (configuration not stated) (tested in a mixture with another compound), the call in assay [1], in assay [2], in assay [3], in [4], in assay [5] and in assay [6] was inactive. Besides, the compound was classed as inactive in [7], in assay [8], in assay [9], in [10], in assay [13] and in [18]. Moreover, the compound was classed as inactive in [14], in [15] and in [19]. Further, in assay [11], the AC50 was 15.2 µM (active).
`O=C(O)c1cc(C(=O)O)cc([N+](=O)[O-])c1`: the result in [1], in assay [2], in assay [3], in [4], in assay [5] and in assay [6] was inactive. In addition, the call in assay [7], in assay [8], in [9], in assay [11], in [13] and in assay [18] was inactive. The call in assay [14], in [15], in assay [19] and in assay [17] was inactive.
On to `COC(C)(C)CC(C)=O`, for which the compound was called inactive in [1], in [2], in assay [3], in assay [4], in [5] and in assay [6]. Further, the outcome in [7], in assay [8], in assay [9], in [12], in assay [13] and in assay [18] was inactive. Moreover, the compound was classed as inactive in [14], in assay [15], in assay [16], in assay [19] and in assay [17]. Besides, the AC50 in assay [11] was 34.4 µM (active).

The record behind these values is PubChem BioAssay (EPA / NIEHS).
